From PubChem BioAssay (EPA / NIEHS)
Inconclusive results are not listed. The source holds several records for some structures; these can differ, active in one and inactive in another. Activity calls are given as the source filed them. How the source made its calls, unless noted: active means hit-call score of the fitted dose curve at least 0.9, where 1 is the maximum; inconclusive means response in the unintended direction; inactive means score below 0.9.

Tests used:
[1] = target: Agonist Androgen Response Element (ARE), AR (gene 367) (UniProt P10275); assay: OT_AR_ARELUC_AG_1440: Odyssey Thera (OT) 24-hour CHO-K1 Luciferase Assay for Agonist Androgen Response Element (ARE) (AID 2283379)
Sequence of Agonist Androgen Response Element (ARE), AR (gene 367) (P10275 whole entry, looked up): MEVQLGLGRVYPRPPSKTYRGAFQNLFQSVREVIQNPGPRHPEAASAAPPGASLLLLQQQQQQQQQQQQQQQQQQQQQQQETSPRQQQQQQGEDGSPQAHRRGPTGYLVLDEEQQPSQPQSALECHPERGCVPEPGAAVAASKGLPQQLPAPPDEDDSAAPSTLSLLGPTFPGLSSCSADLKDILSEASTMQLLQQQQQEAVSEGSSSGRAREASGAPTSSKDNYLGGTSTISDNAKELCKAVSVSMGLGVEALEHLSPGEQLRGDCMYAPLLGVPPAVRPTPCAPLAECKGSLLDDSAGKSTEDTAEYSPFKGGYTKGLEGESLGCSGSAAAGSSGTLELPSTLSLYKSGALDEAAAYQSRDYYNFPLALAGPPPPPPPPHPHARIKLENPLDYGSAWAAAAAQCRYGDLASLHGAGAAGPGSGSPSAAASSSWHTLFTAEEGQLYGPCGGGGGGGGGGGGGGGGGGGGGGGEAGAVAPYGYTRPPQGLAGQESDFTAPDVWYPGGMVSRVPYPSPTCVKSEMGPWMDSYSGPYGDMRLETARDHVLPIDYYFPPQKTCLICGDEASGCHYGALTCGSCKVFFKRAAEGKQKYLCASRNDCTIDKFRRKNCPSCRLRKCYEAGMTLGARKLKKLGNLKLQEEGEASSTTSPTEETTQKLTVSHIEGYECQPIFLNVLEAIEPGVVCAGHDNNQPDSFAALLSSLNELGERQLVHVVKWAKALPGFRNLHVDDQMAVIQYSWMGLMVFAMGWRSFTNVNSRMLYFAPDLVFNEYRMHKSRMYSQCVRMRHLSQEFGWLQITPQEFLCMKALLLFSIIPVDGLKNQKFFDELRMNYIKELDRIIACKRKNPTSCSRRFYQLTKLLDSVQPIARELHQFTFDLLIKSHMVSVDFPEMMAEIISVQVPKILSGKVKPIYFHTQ
In short: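 CHO-K1 cells carrying an ARE-driven luciferase reporter were exposed to compounds for 24 h. Luminescence was then read after adding a D-luciferin/ATP mix, and activity was scored as a gain in signal over DMSO vehicle.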

[2] = target: Estrogen receptor (Homo sapiens) (UniProt P03372); assay: OT_ERa_GFPERaERE_0480: Odyssey Thera (OT) 8-hour HeLa Transcription Induction Assay for Estrogen Receptor (AID 2283381; active means hit-call score of the fitted dose curve at least 0.9, where 1 is the maximum; inactive means score below 0.9)
Sequence of Estrogen receptor (Homo sapiens) (P03372 whole entry, looked up): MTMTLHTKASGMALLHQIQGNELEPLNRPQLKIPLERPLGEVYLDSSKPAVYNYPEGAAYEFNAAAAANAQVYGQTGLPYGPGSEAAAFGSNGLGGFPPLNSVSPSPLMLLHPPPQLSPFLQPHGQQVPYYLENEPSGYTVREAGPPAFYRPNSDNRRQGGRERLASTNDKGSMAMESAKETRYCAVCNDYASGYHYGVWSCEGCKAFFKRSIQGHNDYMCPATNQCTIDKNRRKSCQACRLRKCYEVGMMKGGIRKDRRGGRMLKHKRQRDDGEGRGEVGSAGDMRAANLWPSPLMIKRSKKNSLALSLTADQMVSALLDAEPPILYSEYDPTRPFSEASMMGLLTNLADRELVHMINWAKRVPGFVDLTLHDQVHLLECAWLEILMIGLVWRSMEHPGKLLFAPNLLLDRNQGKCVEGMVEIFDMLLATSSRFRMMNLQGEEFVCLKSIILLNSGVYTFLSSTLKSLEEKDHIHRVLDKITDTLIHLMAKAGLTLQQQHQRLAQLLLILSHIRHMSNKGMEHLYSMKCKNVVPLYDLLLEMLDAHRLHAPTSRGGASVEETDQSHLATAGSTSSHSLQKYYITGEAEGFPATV
In short: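 Cells (HeLa) receive compound; after 8 h, reporter fluorescence is imaged and quantified by high-content analysis. Gain-of-signal relative to DMSO gives the endpoint.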

[3] = target: Estrogen receptor (Homo sapiens) (UniProt P03372); assay: OT_ERa_GFPERaERE_0120: Odyssey Thera (OT) 2-hour HeLa Transcription Induction Assay for Estrogen Receptor (AID 2283382)
In short: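 Measures ESR1 pathway reporter gain-of-signal in HeLa cells after a 2-hour treatment, detected as fluorescent protein induction by microscopy, DMSO as baseline.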

[4] = target: Retinoic acid receptor RXR-alpha (Homo sapiens) (UniProt P19793); assay: OT_NURR1_NURR1RXRa_0480: Odyssey Thera (OT) 8-hour HEK293T Protein Complementation Assay for Nurr1/retinoid X receptor (RXR) (AID 2283385)
Sequence of Retinoic acid receptor RXR-alpha (Homo sapiens) (P19793 whole entry, looked up, the tested form may be a part): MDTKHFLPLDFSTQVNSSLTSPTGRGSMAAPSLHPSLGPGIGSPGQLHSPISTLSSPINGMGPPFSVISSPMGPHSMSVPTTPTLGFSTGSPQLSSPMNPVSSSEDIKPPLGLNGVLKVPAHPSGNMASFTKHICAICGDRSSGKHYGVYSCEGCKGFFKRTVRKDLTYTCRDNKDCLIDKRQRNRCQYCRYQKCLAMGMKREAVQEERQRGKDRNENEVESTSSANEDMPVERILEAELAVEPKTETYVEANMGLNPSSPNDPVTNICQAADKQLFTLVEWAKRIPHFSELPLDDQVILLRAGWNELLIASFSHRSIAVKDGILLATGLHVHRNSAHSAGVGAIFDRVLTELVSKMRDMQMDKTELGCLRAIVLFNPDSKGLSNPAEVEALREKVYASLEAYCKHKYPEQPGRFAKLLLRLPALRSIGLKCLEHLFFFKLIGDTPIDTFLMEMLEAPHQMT
In short: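 Compounds are applied to HEK293T cells carrying Nurr1 and RXRα linked to reporter fragments. After 8 h, fluorescence intensity reports heterodimer formation, with DMSO as baseline.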

[5] = target: Retinoic acid receptor RXR-alpha (Homo sapiens) (UniProt P19793); assay: OT_NURR1_NURR1RXRa_1440: Odyssey Thera (OT) 24-hour HEK293T Protein Complementation Assay for Nurr1/retinoid X receptor (RXR) (AID 2283386)
In short: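 Measured as fluorescence from a reconstituted split reporter, this 24 h HEK293T complementation assay scores compound-induced gain of Nurr1/RXRα association relative to DMSO.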

[6] = target: Peroxisome proliferator-activated receptor gamma (Homo sapiens) (UniProt P37231); assay: OT_PPARg_PPARgSRC1_0480: Odyssey Thera (OT) 8-hour Protein-Complementation Assay for Peroxisome Proliferator-activated Receptor Gamma / SRC-1 Co-activator (AID 2283387)
Sequence of Peroxisome proliferator-activated receptor gamma (Homo sapiens) (P37231 whole entry, looked up, the tested form may be a part): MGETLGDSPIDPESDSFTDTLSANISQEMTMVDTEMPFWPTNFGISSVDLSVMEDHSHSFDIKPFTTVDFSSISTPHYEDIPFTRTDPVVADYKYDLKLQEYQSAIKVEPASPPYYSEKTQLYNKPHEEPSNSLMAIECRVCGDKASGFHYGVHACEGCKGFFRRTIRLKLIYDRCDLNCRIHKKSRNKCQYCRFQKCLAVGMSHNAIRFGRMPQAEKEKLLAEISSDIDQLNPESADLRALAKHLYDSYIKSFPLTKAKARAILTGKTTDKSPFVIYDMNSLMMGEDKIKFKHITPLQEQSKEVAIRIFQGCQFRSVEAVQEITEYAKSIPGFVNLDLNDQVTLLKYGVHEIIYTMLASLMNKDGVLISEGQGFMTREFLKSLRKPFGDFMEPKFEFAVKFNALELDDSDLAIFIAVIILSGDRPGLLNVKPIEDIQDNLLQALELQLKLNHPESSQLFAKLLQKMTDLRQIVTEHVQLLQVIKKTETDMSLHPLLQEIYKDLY
In short: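 Protein-fragment complementation in HEK293T: Venus YFP halves (residues 1-158, 159-239, mutated to IFP1/IFP2) fused to PPARg/SRC-1. 8 h exposure; N/C ratio at 488 nm; DMSO negative control.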

[7] = target: Peroxisome proliferator-activated receptor gamma (Homo sapiens) (UniProt P37231); assay: OT_PPARg_PPARgSRC1_1440: Odyssey Thera (OT) 24-hour Protein-Complementation Assay for Peroxisome Proliferator-activated Receptor Gamma/ SRC-1 Co-activator (AID 2283388)
In short: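 HEK293T transiently transfected with PPARg/SRC-1 split-Venus YFP fusions 48 h before dosing, then treated 24 h at 37C. Fixed cells imaged; nuclear/cytoplasmic 488 nm fluorescence ratio, gain of signal versus DMSO.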

[8] = read-out: Tumor necrosis factor receptor superfamily member 6 (Homo sapiens) (UniProt P25445); assay: LTEA_HepaRG_FAS: Life Technologies and Expression Analysis (LTEA) Assay for Fas cell surface death receptor (FAS) using HepaRG (AID 2283447; active means hit-call score of the fitted dose curve at least 0.9, where 1 is the maximum; inactive means score below 0.9); details: mRNA level, 48 h; actives raise or lower the signal
In short: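 Differentiated HepaRG cells in serum-free induction medium were exposed 48 h to 8 half-log concentrations up to 100 uM in 0.5% DMSO, in duplicate. FAS mRNA was measured by qRT-PCR normalised to ACTB, GAPDH and POLR2A; bidirectional fit versus DMSO.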

[9] = target: Bile acid receptor (Homo sapiens) (UniProt Q96RI1); assay: OT_FXR_FXRSRC1_0480: Odyssey Thera (OT) 8-hour HEK293T Protein-Complementation Assay for Farnesoid X receptor/SRC-1 Co-activator (AID 2283383)
Sequence of Bile acid receptor (Homo sapiens) (Q96RI1 whole entry, looked up, the tested form may be a part): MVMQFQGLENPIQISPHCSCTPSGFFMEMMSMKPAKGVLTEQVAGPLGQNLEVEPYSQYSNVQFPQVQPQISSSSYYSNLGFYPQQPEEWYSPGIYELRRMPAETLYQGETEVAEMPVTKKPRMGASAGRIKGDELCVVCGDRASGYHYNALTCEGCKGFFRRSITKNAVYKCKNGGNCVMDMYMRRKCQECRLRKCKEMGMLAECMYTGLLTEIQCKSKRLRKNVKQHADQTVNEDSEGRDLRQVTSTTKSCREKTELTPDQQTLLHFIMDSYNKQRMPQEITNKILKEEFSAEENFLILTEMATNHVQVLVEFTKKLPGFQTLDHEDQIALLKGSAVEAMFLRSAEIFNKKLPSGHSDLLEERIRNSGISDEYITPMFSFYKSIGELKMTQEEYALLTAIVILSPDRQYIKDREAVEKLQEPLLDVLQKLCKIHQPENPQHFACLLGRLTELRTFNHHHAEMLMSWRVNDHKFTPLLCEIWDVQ
In short: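 Co-activator recruitment to FXR was measured in living HEK293T cells, where interaction of the two fused partners restored an active fluorescent reporter. Signal gain after 8 h treatment was referenced to DMSO.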

[10] = CEETOX_H295R_11DCORT: CeeTox H295R High-throughput Steroidogenesis Assay for 11-Deoxycortisol (11DCORT) (AID 2283432; active means hit-call score of the fitted dose curve at least 0.9, where 1 is the maximum; inactive means score below 0.9;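 on AC50: 11-deoxycortisol secreted into the medium measured by LC-MS/MS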); details: actives raise or lower the signal
In short: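 Adrenal carcinoma line H295R, run per OECD 456 with minor changes, was forskolin-stimulated (10 uM, 48 h) before a 48 h chemical exposure at 0.1% DMSO. Secreted 11-deoxycortisol was quantified by HPLC-MS/MS.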

[11] = CEETOX_H295R_OHPROG: CeeTox H295R High-throughput Steroidogenesis Assay for OH-Progesterone (OHPROG) (AID 2283435; active means hit-call score of the fitted dose curve at least 0.9, where 1 is the maximum; inactive means score below 0.9;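 further: human adrenal H295R cells primed 48 h with 10 µM forskolin; 17alpha-hydroxyprogesterone secreted into medium measured by HPLC-MS/MS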); details: actives raise or lower the signal
In short: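 Secreted 17alpha-hydroxyprogesterone is read by tandem MS from media of forskolin-primed H295R cells dosed with chemical for 48 h. Activity is fitted in both directions against DMSO baseline; cytotoxic concentrations are re-tested diluted.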

[12] = CEETOX_H295R_CORTIC: CeeTox H295R High-throughput Steroidogenesis Assay for Corticosterone (CORTIC) (AID 2283437; active means hit-call score of the fitted dose curve at least 0.9, where 1 is the maximum; inactive means score below 0.9;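 further: corticosterone secreted into medium quantified by mass spectrometry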;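 on AC50: human H295R adrenal cells prestimulated with forskolin before chemical exposure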); details: actives raise or lower the signal
In short: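 H295R adrenal cells prestimulated 48 hours with 10 uM forskolin, then exposed 48 hours to chemical in 0.1% DMSO. Corticosterone in medium measured by HPLC-MS/MS after MTBE extraction; MTT viability in the same wells; bidirectional fit versus DMSO.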

[13] = CEETOX_H295R_CORTISOL: CeeTox H295R High-throughput Steroidogenesis Assay for Cortisol (AID 2283438; active means hit-call score of the fitted dose curve at least 0.9, where 1 is the maximum; inactive means score below 0.9;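 further: cortisol secreted into medium quantified by LC-MS/MS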); details: actives raise or lower the signal
In short: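 Human adrenocortical H295R cells (passage ≤10) received test chemicals for 48 h after forskolin priming. Secreted cortisol was measured by LC-MS/MS.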

[14] = CEETOX_H295R_DOC: CeeTox H295R High-throughput Steroidogenesis Assay for DOC (AID 2283439; active means hit-call score of the fitted dose curve at least 0.9, where 1 is the maximum; inactive means score below 0.9); details: actives raise or lower the signal
In short: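 Secreted DOC was quantified from H295R media by HPLC-MS/MS after 48 h chemical exposure following 48 h forskolin (10 uM) prestimulation. Values were fitted in both directions relative to DMSO, the negative control and baseline.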

[15] = CEETOX_H295R_PROG: CeeTox H295R High-throughput Steroidogenesis Assay for Progesterone (PROG) (AID 2283442; active means hit-call score of the fitted dose curve at least 0.9, where 1 is the maximum; inactive means score below 0.9;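 on AC50: human H295R adrenal cells primed with 10 µM forskolin before dosing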); details: actives raise or lower the signal
In short: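 H295R adrenal cells prestimulated 48 h with 10 uM forskolin, then exposed 48 h to test chemical in 0.1% DMSO. Progesterone in medium quantified by HPLC-MS/MS after MTBE extraction; viability checked by MTT in same wells.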

[16] = CEETOX_H295R_ANDR: CeeTox H295R High-throughput Steroidogenesis Assay for Androstenedione (ANDR) (AID 2283436; active means hit-call score of the fitted dose curve at least 0.9, where 1 is the maximum; inactive means score below 0.9); details: actives raise or lower the signal
In short: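 H295R cells, following OECD 456 with minor changes, exposed to chemicals for 48 h. Androstenedione in the medium was quantified by HPLC-MS/MS after MTBE extraction. Fitting was bidirectional versus DMSO; chemicals were diluted until MTT viability was ≥70%.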

[17] = target: mouse Estrogen Receptor alpha (Era), Esr1 (gene 13982) (UniProt P19785); assay: NVS_NR_mERa: NovaScreen (NVS) Nuclear Receptor Binding Assay for mouse Estrogen Receptor alpha (Era) (AID 2283378);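 further: hit means loss of bound radioligand signal relative to DMSO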
Sequence of mouse Estrogen Receptor alpha (Era), Esr1 (gene 13982) (P19785 whole entry, looked up): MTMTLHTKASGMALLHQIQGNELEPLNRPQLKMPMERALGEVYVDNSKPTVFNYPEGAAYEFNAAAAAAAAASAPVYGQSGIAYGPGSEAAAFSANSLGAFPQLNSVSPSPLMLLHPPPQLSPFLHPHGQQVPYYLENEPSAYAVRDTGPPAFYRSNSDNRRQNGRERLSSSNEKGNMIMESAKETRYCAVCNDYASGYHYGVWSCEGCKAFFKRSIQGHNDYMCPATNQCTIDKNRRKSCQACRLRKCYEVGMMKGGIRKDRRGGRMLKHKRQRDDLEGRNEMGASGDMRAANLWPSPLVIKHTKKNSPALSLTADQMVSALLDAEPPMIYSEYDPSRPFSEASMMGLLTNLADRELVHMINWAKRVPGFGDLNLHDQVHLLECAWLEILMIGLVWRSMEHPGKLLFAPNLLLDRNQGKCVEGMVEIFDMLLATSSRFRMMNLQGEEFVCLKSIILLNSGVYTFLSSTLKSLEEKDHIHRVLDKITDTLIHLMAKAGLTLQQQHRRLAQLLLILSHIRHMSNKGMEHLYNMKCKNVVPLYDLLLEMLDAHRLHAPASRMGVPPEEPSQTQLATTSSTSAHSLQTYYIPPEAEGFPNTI
In short: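 Cell-free radioligand competitive displacement binding, read by filter-based scintillation counting 18 h after dosing. Primary screen run in duplicate at 25 uM, actives retested in concentration series; loss of signal versus DMSO.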

[18] = target: Estrogen receptor beta (Homo sapiens) (UniProt Q92731); assay: OT_ER_ERbERb_1440: Odyssey Thera (OT) 24-hour HEK293T Protein-Complementation Assay for Estrogen Receptor-beta/-beta Homodimer (AID 2283380);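 further: scored as signal increase over DMSO baseline for both agonists and antagonists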
Sequence of Estrogen receptor beta (Homo sapiens) (Q92731 whole entry, looked up, the tested form may be a part): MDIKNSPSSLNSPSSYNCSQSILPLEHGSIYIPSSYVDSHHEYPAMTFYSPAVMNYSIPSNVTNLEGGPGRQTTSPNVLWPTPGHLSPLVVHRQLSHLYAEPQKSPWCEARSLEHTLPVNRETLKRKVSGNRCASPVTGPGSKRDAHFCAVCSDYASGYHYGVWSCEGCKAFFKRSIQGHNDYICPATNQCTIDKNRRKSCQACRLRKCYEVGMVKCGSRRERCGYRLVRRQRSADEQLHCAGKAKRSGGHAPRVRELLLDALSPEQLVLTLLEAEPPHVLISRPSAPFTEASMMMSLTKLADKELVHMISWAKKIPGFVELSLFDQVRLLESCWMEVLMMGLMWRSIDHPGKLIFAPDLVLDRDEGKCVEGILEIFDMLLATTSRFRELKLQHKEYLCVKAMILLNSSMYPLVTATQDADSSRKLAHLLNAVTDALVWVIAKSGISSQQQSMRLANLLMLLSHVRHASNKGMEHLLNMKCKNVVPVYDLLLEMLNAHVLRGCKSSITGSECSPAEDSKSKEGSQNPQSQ
In short: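 HEK293T cells stably expressing ER beta LBD (aa 310-547) homodimer fragment-complementation reporter, dosed 24 h. Cells formaldehyde-fixed, Draq5-stained; gain in nuclear (agonist) or nuclear plus cytoplasmic (antagonist) fluorescence versus DMSO read by laser scanning cytometry.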

[19] = CEETOX_H295R_ESTRADIOL: CeeTox H295R High-throughput Steroidogenesis Assay for Estradiol (AID 2283440; active means hit-call score of the fitted dose curve at least 0.9, where 1 is the maximum; inactive means score below 0.9;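 further: estradiol secreted into medium quantified by LC-MS/MS after dansyl derivatisation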); details: actives raise or lower the signal
In short: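 H295R cells pre-stimulated 48 h with 10 uM forskolin, then exposed 48 h to chemical in 0.1% DMSO. Medium estradiol quantified by MTBE extraction, dansyl derivatisation and HPLC-MS/MS; bidirectional fit versus DMSO; MTT viability required >/=70%.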

[20] = CEETOX_H295R_ESTRONE: CeeTox H295R High-throughput Steroidogenesis Assay for Estrone (AID 2283441; active means hit-call score of the fitted dose curve at least 0.9, where 1 is the maximum; inactive means score below 0.9;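 further: estrone secreted into medium measured by LC-MS/MS after dansyl derivatization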); details: actives raise or lower the signal
In short: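 H295R cells; 48 h forskolin (10 uM) prestimulation; 48 h compound exposure, 0.1% DMSO final. Medium estrone: MTBE extraction, dansyl derivatization, HPLC-MS/MS. Bidirectional fit vs DMSO.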

Measured: AC50

Cc1ccc(C)c(O)c1C
inactive: [1] | [2] | [3] | [4] | [5] | [6] | [7] | [8]

Cc1cc(NC(=O)C(=O)O)cc(C)c1Oc1ccc(O)c2c1CCC2
inactive: [1] | [2] | [3] | [9] | [4] | [5] | [10] | [13] | [8]
active: [11] 35 µM | [12] 34.1 µM | [14] 37.6 µM | [15] 43.2 µM

COc1ccc(S(=O)(=O)N2C(=O)[C@@](c3ccccc3OC)(N3C[C@H](O)C[C@H]3C(=O)N(C)C)c3cc(Cl)ccc32)c(OC)c1
inactive: [3] | [4] | [5] | [6] | [7] | [10] | [16] | [12] | [13] | [14] | [15] | [8]
active: [1] 0.694 µM | [2] 86.4 µM | [5] 79.5 µM | [11] 5.43 µM

O=C(N[C@@H](Cc1ccccc1)[C@@H](O)C(=O)N1C[C@@H](O)[C@@H](O)C1)c1cc2cc(Cl)ccc2[nH]1
inactive: [17] | [18] | [2] | [3] | [4] | [5] | [6] | [7] | [8]

CN1CCN(Cc2cc(-c3ccc4[nH]c(=O)oc4c3)co2)[C@@H](c2ccc(F)cc2)C1
inactive: [6] | [7] | [10] | [12] | [13] | [14] | [19] | [20] | [8]
active: [17] 5.79 µM | [4] 10.1 µM | [11] 4.56 µM | [15] 14.1 µM

COc1ccc(C)cc1N
active: [11] 19.3 µM | [12] 74.3 µM | [13] 36.7 µM | [15] 33.2 µM
not listed: [9] | [17] | [18] | [19] | [20]
inactive: all other assays above

Cc1ccc(C)c(C)c1
inactive: [1] | [18] | [2] | [3] | [4] | [5] | [6] | [7] | [8]

CCCCCC(=O)O
inactive: [1] | [18] | [2] | [3] | [4] | [5] | [6] | [7] | [8]

CC1(C)NC(=O)NC1=O
inactive: [17] | [2] | [3] | [4] | [5] | [6] | [7] | [8]

Cc1ccccc1Cl
inactive: [17] | [1] | [2] | [3] | [9] | [4] | [5] | [6] | [7] | [8]

C[Si]1(C)O[Si](C)(C)O[Si](C)(C)O[Si](C)(C)O1
inactive: [17] | [18] | [2] | [3] | [9] | [4] | [5] | [6] | [7] | [8]

CC(C)(C)c1cc(O)c(C(C)(C)C)cc1O
active: [5] 33.3 µM | [8] 81.7 µM
inactive: [17] | [18] | [2] | [3] | [4] | [5] | [6] | [7]

COCCOCCOC
inactive: [1] | [18] | [2] | [3] | [4] | [5] | [6] | [7]
active: [8] 0.382 µM

Cc1nc(-c2ccc3c(c2)CCN(CCC2CCC(NC(=O)/C=C/c4ccc(F)cc4)CC2)CC3)no1 (stereo not given)
active: [10] 0.199 µM | [11] 0.224 µM | [16] 0.365 µM | [14] 0.0532 µM | [15] 0.0391 µM
not listed: [9] | [17]
inactive: all other assays above

Cc1cccc(Nc2cc(Cl)nc(SCC(=O)O)n2)c1C
active: [10] 7.04 µM | [11] 8.61 µM | [15] 12.3 µM
not listed: [9]
inactive: all other assays above

COC(=O)c1ccc(O)cc1
active: [11] 45 µM | [15] 50 µM
not listed: [1] | [4] | [9] | [16]
inactive: all other assays above

CN[C@H]1CC[C@@H](c2ccc(Cl)c(Cl)c2)c2ccc(S(N)(=O)=O)cc21
inactive: [17] | [1] | [18] | [3] | [6] | [7] | [8]
active: [2] 12.3 µM
